USP2a block: USP2a (human) protease inhibition. O75604. USP2 core, Ub-CHOP2 coupled fluorogenic reporter, 485/531. Potency, µM (doses to about 38.3 µM), for inactives: at the highest dose activity change, negative = inhibition, hits mostly inhibitors. 0.01% of 330,000 active. AID 463254;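 also: plate controls were DMSO wells for no effect and full inhibition by NEM control for full effect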
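Cell-free coupled assay: 10nM USP2 core preincubated 30min RT with compound in Tris-HCl pH 8.0/CaCl2/CHAPS buffer, then 25nM Ub-CHOP2 and 25nM reporter substrate; fluorescence (Ex 485/Em 531) read after 60min RT, normalized to NEM inhibition, concentration-response curves fitted.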
Eya2 phos inh: blocks the phosphatase activity of human Eya2; recombinant Eya2, OMFP fluorescence dephosphorylation (OMFP is methylfluorescein phosphate); O00167; 0.006% of 330,000 active; Potency, µM (titrated, usually from 76.9 µM), for inactives: top-dose activity, negative = inhibition, actives largely listed as inhibitors; AID 488837; also: % is scaled to controls: 0 for no effect and ±100 for the full control effect
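Eya2 protein (added as 0.2 uM solution) was preincubated with compound for 10 min at ambient temperature in 50 mM HEPES pH 7.5, 50 mM NaCl, 5 uM MgCl2, 0.05% BSA, 1 mM DTT. OMFP (added at 50 uM) then reacted 10 min; fluorescence read at 485/525 nm.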
12-LOX inh: blocks human arachidonate 12S-lipoxygenase; P18054; purified 12hLO, xylenol orange hydroperoxide absorbance; Potency, µM (doses to about 108 µM), inactives show top-dose activity change, negative = inhibition, usual class: inhibitors; 1.1% of 580,000 active; AID 1671190; also: % is scaled to controls: 0 for no effect and ±100 for the full control effect
Target sequence (P18054 whole entry, looked up): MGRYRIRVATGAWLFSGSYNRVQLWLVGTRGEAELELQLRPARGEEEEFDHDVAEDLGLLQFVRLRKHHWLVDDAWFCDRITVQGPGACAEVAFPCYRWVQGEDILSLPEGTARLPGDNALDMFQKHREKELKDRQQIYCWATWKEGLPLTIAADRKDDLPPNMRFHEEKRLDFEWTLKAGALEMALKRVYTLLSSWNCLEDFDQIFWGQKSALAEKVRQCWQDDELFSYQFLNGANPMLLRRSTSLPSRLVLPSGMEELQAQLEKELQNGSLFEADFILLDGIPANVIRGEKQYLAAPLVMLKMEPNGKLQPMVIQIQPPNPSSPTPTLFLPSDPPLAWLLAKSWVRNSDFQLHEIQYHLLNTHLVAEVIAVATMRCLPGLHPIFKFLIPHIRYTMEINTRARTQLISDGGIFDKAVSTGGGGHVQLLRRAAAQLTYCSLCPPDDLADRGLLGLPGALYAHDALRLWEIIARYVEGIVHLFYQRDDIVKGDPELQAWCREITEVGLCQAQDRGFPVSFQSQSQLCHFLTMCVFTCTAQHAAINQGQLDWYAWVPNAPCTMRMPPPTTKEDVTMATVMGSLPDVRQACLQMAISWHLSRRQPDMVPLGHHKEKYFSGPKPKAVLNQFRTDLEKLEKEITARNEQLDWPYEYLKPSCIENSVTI
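Purified human 12hLO (150 nM final) in 25 mM Hepes, 0.01% Triton X-100, pH 7.0 was preincubated 15 min at room temperature with compound. Then 40 uM arachidonic acid was added, 30 min. Hydroperoxide was read by Fe-XO absorbance ratio 573/405 nm.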
TSG101-PTAP inh: blocks PTAP/TSG101 interaction to inhibit HIV-1 budding. Fluorescence polarization, FITC-PTAP peptide / Tsg101 binding. Potency, µM (top dose mostly 115 µM), without a hit: at the highest dose activity change, negative = inhibition, actives largely listed as inhibitors. 340,000 tested, under 10 active; active = well fitted inhibition curve with a large enough effect in the main read-out, with a control signal flat, not every such curve was filed as active; inconclusive = small, poorly fitted or top-dose-only effect, or effect the other way, or a change in a side signal; inactive = no such curve, though single readings can be large or run the other way; also: % of control where 0% means no effect
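Fluorescence polarization binding of Tsg101 binding domain (10 uM final) to FITC-labeled PTAP peptide (50 nM final) in HEPES pH 7.5 buffer with NaCl, Tween 20, EDTA, TCEP. Compounds added before peptide; binding 20 min at RT.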
* hit, by the source's call; ? = inconclusive; · = no result given; ! = a repeat was not active; [ ] = remark or other dose. Hits are enriched below; roughly 1.1% of the tested compounds scored in any of these assays. Unless noted, calls follow the shape of the dose curve; as a rule, active = well fitted curve in the direction sought with a large enough effect; inconclusive = small, poorly fitted or top-dose-only effect, or another doubt; inactive = no such curve, though single readings can be large; an effect the other way counts as inactive or inconclusive. Potency is read from the fitted curve at half-maximal effect.

SMILES | USP2a block | Eya2 phos inh | 12-LOX inh | TSG101-PTAP inh
CO/N=C\CC(=O)Nc1ccc(Cl)c(Cl)c1 | 0% | 10% | 40µM* | 0%
CCOC(=O)Nc1ccc2c(c1)N(C(=O)CN1CCN(C)CC1)c1ccccc1CC2 | 0% | -4% | 5µM* | -4%
Cc1ccc(Cl)cc1N1CCN(C(=S)NCCc2ccccc2)CC1 | 1% | 0% | 35µM* | -2%
O=C(Nc1ccccc1)Nc1ccc(Cl)nc1Cl | · | · | 3.2µM* | 0%
COc1ccc(-c2c(NC(=O)c3ccc([N+](=O)[O-])cc3)oc3ccccc3c2=O)cc1OC | · | · | -15% | ·
COc1cc(CN2CCC(C(=O)NC(c3ccc(F)cc3)c3ccc4ccccc4n3)CC2)cc(OC)c1 (stereo unspecified) | · | · | -28% | ·
COc1ncccc1-c1nnn(-c2ccccc2Br)n1 | · | · | 28µM* | ·
COc1ccc(-c2noc3c2-c2nc(-c4c(F)cccc4F)sc2CC3)cc1 | 0% | 7% | ? | -8%
Cc1cc(C(=O)OCC(=O)N2CCCC2)c2ccccc2n1 | 0% | 12% | 2% | -3%
O=S(=O)(O)c1cc(O)c2cc(Nc3ccccc3)ccc2c1 | · | · | 35µM* | -8%
O=C(/C=C/c1ccccc1Br)c1ccc(O)c(CCCl)c1 | · | · | 13µM* | ·
COc1cccc(NC(=O)Cn2c(N3CCc4ccccc4C3)nc(C)cc2=O)c1 | · | · | 28µM* | ·
Cc1noc(C)c1-c1nc(NCCN2CCOCC2)c2ccccc2n1 | · | · | 56µM* | ·
CCOc1cc(/C=C/C(=O)c2ccc(OC(F)F)cc2)cc(Cl)c1OC | · | · | -32% | ·
COc1cc(NC(=S)Nc2cccc(C)n2)cc(OC)c1OC | 4% | 11% | -11% | -4%
O=C(/C=C/c1ccco1)NC(=S)Nc1ccc(Cl)cn1 | -1% | -4% | 35µM* | -4%
CC(C)(C)c1ccc(C(=O)NNC(=S)NC(=O)c2cccnc2)cc1 | 1% | 2% | ? | -10%
C[C@@H](NC(=O)Nc1ccc(Cl)cc1)c1onc(-c2ccccc2)c1C(=O)O | · | · | 8%[176 µM] | ·
FC(F)(F)c1cccc(-n2cccc2/C=N/n2cnnc2)c1 | -2% | 12% | 14µM* | -6%
COc1ccc2c(C)c(CCC(=O)N3CCC(OCc4ccccc4)CC3)c(=O)oc2c1 | · | · | -39% | ·
COc1ccc(C2NC(=O)NC(C)=C2[N+](=O)[O-])cc1OC (stereo unspecified) | 3% | 12% | 4% | -2%
COc1ccc(-n2c(-c3ccco3)n[nH]c2=S)cc1 | -2% | 11% | ? | -11%
O=S(=O)(NC[C@H]1O[C@@H](CO)[C@@H](O)[C@H]1N1CCN(c2ccccn2)CC1)c1ccc(Cl)cc1 | · | · | 18µM* | ·
Cc1ccc(/C=C2\SC(=S)N(NS(=O)(=O)c3ccc(C)cc3)C2=O)cc1 | 0% | -7% | 35µM* | -6%
Fc1ccc(/C=N/Nc2c(Cl)cc(Cl)cc2Cl)c(F)c1 | · | · | 40µM* | ·
SMILES | USP2a block | Eya2 phos inh | 12-LOX inh | TSG101-PTAP inh
COC(=O)[C@@H](NC(=O)NCc1ccccc1)C(C)C | · | · | 16% | ·
c1ccc(-c2nn3c(Cn4cnc5ccccc54)nnc3s2)cc1 | 0% | -8% | 7.1µM*! | -10%
COC(=O)N/N=C(\C)c1ccc(Br)cc1 | 3% | -10% | -7% | -2%
CC(=O)Nc1cccc(-c2ccnc(-c3nnc(C)n3CCc3ccccc3)c2)c1 | · | · | 26%[176 µM] | ·
O=C(c1ccccc1)c1ccccc1N1C(=O)C=CC1=O | -1% | 8% | 7.9µM* | -4%
CC(NCc1ccccc1C#N)c1ccccc1F (stereo unspecified) | · | · | 40µM* | ·
Cc1ccccc1NC(=S)N/N=C1\CC(C)(C)Oc2ccc(O)cc21 | -10% | 50% | 40µM* | 0%
COc1ccc(/C=C(/NC(=O)c2ccccc2)c2nc3ccccc3[nH]2)cc1OC | -1% | 4% | 0% | -1%
COc1cccc(NC(=O)CSC2=C(C#N)C(c3ccco3)C3=C(CCCC3=O)N2)c1 (stereo unspecified) | 0% | -24% | -14% | -5%
Cc1oc(-c2cccc(C(F)(F)F)c2)nc1CN(C)Cc1cnn(C)c1 | · | · | -12% | ·
CCOC(=O)N1CCN(Cc2nc3c(c(=O)[nH]c(=O)n3C)n2CCOC)CC1 | · | · | 10% | ·
N#Cc1c(-c2ccccc2)cc(-c2ccccc2)[nH]c1=O | -4% | ? | 0% | -6%
CCOC(=O)c1ccc(NC(=S)NCCc2ccccc2F)cc1 | -8% | -3% | 40µM* | 0%
COc1ccc(S(=O)(=O)N2CCN(CC(=O)Nc3c(C)n[nH]c3C)CC2)cc1OC | 0% | -30% | 0.56µM* | 0%
Cc1nc(-c2ccc(NS(C)(=O)=O)cc2)cs1 | 2% | 4% | 0% | -4%
O=C1NCc2ccccc2CC12CCN(Cc1ccnc3ccccc13)CC2 | · | · | 28µM* | ·
Cc1ccc(NNC2CC(=O)N(c3cccc(Cl)c3)C2=O)cc1 (stereo unspecified) | 2% | -4% | 20µM* | 0%
C[S+](=O)([O-])N1Cc2ccccc2CC12CN(C(=O)c1ccc(C(F)(F)F)cc1)C2 | · | · | 32% | ·
CCN(CC)c1ccc(NS(=O)(=O)c2cc3[nH]c(=O)c(=O)[nH]c3cc2C)c(C)c1 | · | · | 45µM* | ·
CC(C)NC(=S)N/N=C1\CCCCC1C1CCCCC1 (stereo unspecified) | 0% | -11% | 22µM* | 1%
Cc1ccc(NS(=O)(=O)c2ccc(N3CCN(c4ccc(O)cc4)CC3)c([N+](=O)[O-])c2)c(C)c1 | -10% | -5% | ? | -8%
O=c1cc(O)nc(-c2ccccc2)s1 | 0% | 2% | ? | 2%
O=C(NCc1ccco1)C12CC3CC(CC(C3)C1)C2 | 0% | 2% | -17% | -4%
COc1ccc(C(CC(=O)N2CCCC2)c2c(OC)cc(OC)c3c(-c4ccccc4)cc(=O)oc23)cc1 (stereo unspecified) | 0% | -7% | ? | -2%
COc1cc(OC)c(C2CC(=O)N3CN(C)CSC3=C2C#N)cc1OC (stereo unspecified) | -1% | 14% | 16µM* | 1%
SMILES | USP2a block | Eya2 phos inh | 12-LOX inh | TSG101-PTAP inh
NS(=O)(=O)c1ccc(N/N=C/c2cccc(Cl)c2)c([N+](=O)[O-])c1 | · | · | -5% | ·
Cc1ccccc1CN1C(=O)C(C)S/C1=N/N=C/c1ccco1 (stereo unspecified) | -3% | -3% | ? | 2%
Cc1ccc(-c2cc(C(=O)Nc3nccs3)c3ccccc3n2)o1 | 3% | -11% | 1.4µM* | -4%
Cc1ccccc1N=C1CCCc2ccccc21 | · | · | -14% | ·
OC(COc1ccccc1)CN1CCC(Cc2ccccc2)CC1 (stereo unspecified) | -2% | 8% | 7.9µM* | -4%
COc1ccc(-c2ccc3ncc(Nc4ccncc4)n3n2)cc1OC | · | · | 18%[176 µM] | ·
O=c1cc(-c2ccc(O)cc2)oc2cc(O)cc(O)c12 | · | -14% | ? | -1%
N#CC1=C(N)OC2=C(C(=O)CC(c3ccccc3Cl)C2)C1c1ccc(Cl)cc1 (stereo unspecified) | · | · | 16µM* | ·
OCc1ccccc1-c1nc(NCc2ccccc2)nc2ccsc12 | · | · | 14µM* | ·
O=C(c1ccc2cc[nH]c2c1)N1CCC(n2cc(-c3nc(-c4ccccc4)no3)nn2)CC1 | · | · | -19% | ·
